# This is a sample that favours compounds with a hit; in the whole collection about 12% have one here.
# BAZ2B block: BAZ2B (human) inhibition. AlphaScreen BAZ2B-H3K14Ac peptide displacement. Potency, µM (doses to about 114 µM), without a hit: top-dose activity change, negative = inhibition, hits mostly inhibitors. AID 504333. actives 4.4% (n = 360,000); further: on the % scale 0 is the no-effect control and ±100 the full control effect; nearly all actives have a fitted effect of over 60% in size
#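 In this displacement format the biotinylated H3(5-23) peptide acetylated at Lys14 serves as ligand at 50 nM, with BAZ2B at 50 nM in PBS pH 7.4 containing 0.01% Tween-20. Donor and acceptor beads are 10 ug/mL final.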
# G9a inh: blocks human histone lysine methyltransferase G9a; G9a H3K9 monomethylation, AlphaScreen, 2 h; actives 8.8% (n = 350,000); Potency, µM (highest dose often 102 µM), for inactives: at the highest dose activity, negative = inhibition, hits mostly inhibitors; Q96KQ7; further: on the % scale 0 is the no-effect control and ±100 the full control effect; nearly all actives have a fitted effect of over 75% in size
# Target sequence (Q96KQ7 913-1193 limits assumed): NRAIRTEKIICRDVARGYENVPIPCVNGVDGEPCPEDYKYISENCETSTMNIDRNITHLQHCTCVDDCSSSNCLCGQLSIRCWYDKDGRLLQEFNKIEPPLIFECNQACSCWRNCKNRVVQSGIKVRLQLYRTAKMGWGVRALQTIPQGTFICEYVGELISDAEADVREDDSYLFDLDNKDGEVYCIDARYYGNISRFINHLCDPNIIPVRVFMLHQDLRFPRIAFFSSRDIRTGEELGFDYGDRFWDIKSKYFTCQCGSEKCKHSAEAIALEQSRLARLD
#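 Signal arises when biotinylated H3K9 peptide, once monomethylated, bridges streptavidin donor and antibody-captured acceptor beads. Enzyme at 20 nM was preincubated 15 min with test compounds; peptide 500 nM and SAM 20 uM then reacted for 2 h.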
# TDP1 block: TDP1 (human) enzyme inhibition; Q9NUW8; recombinant TDP1, AlphaScreen DNA substrate cleavage; Potency, µM (highest dose often 130 µM), inactives show top-dose activity change, negative = inhibition, hits mostly inhibitors; actives 0.28% (n = 350,000); AID 485290; further: on the % scale 0 is the no-effect control and ±100 the full control effect; nearly all actives have a fitted effect of over 40% in size
#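 Here, a 5' biotin and 3' phosphotyrosine-FITC DNA oligonucleotide reports Tdp1 activity: intact substrate bridges AlphaScreen beads, while cleavage leaves a 3' phosphate and drops signal. All incubations at room temperature.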
# HP1b chromo inh: blocks HP1-beta chromodomain binding to methylated histone tails; P83916; AlphaScreen HP1-beta / biotin-H3K9me3 peptide binding; Potency, µM (doses to about 114 µM), inactives show top-dose activity change, negative = inhibition, hits mostly inhibitors; actives 0.56% (n = 390,000); further: nearly all actives have a fitted effect of over 70% in size
# Target sequence (P83916 whole entry, looked up): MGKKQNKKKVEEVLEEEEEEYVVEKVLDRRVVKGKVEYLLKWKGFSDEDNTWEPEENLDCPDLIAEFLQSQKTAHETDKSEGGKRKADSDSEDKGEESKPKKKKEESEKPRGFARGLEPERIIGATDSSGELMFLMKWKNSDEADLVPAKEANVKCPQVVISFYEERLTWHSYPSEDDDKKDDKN
#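 HP1-beta protein (50 nM final) preincubated 30 min at room temperature with biotinylated H3(1-18)K9me3 peptide (50 nM) in PBS pH 7.4, 0.01% Tween-20, then compound added for 30 min. AlphaScreen streptavidin donor/nickel chelate acceptor beads (10 ug/mL final), 30 min dark, luminescence read.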
# Sfp inh: blocks B. subtilis Sfp PPTase activity; AID 1490; actives 3.5% (n = 310,000); Biochemical Sfp PPTase activity, qHTS; Potency, µM, for the others: largest response in the series, negative = inhibition, hits mostly inhibitors; Q9F4F7;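 further: the enzyme is Sfp with the accession as filed and its product quenches rhodamine fluorescence; 0% = enzyme reaction without inhibitor and -100% = no enzyme wells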
#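 After 15 min at room temperature with compound, 15 nM Sfp received 5 uM rhodamine-CoA plus 12.5 uM BHQ-2-ybbR (50 mM Hepes pH 7.6, 10 mM MgCl2). Rate came from the fluorescence difference over 30 min, ex 525/em 598 nm.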
# JMJD2A Tudor inh: inhibitors of human JMJD2A Tudor domain; O75164; AlphaScreen JMJD2A-Tudor / H3K4me3 peptide binding; Potency, µM (series often up to 114 µM), inactives show at the top dose activity change, negative = inhibition, usual class: inhibitors; actives 4.4% (n = 390,000); further: on the % scale 0 is the no-effect control and ±100 the full control effect; nearly all actives have a fitted effect of over 50% in size
# Numbers without * were called inactive; u = inconclusive; x = no result shown; [ ] = dose if it differs, or a comment. The call rests on the fitted dose curve; in most records, active means well fitted curve in the direction sought with a large enough effect; inconclusive means small, poorly fitted or top-dose-only effect, or another doubt; inactive means no such curve, though single readings can be large; an effect the other way counts as inactive or inconclusive. Potency means the concentration at half of the fitted maximal effect.
SMILES,BAZ2B block,G9a inh,TDP1 block,HP1b chromo inh,Sfp inh,JMJD2A Tudor inh
COC(=O)Nc1ccc(=O)n(Cc2c(Cl)cccc2Cl)c1,-24%,71µM*,-2%,10%,-10%,-12%
CC(C)C[C@@]12C(=O)N(c3cccc(Cl)c3)C(=O)N1[C@H](c1ccc(Br)cc1)[C@@H]1C(=O)N(C(C)(C)C)C(=O)[C@@H]12,1%,-5%[12.7 µM],x,18%,x,-34%
CCC1CCc2nc3sc(C(=O)Nc4ccc(C)cc4)c(N)c3cc2C1 (centres undefined),-1%,6%[59 µM],x,23%,x,-11%
CC1CCCC(NS(=O)(=O)c2cccc3nsnc23)C1C (centres undefined),-19%,u,7%,8%,8%,-20%
COC(=O)C1=C(C)N(Cc2ccccc2)C(=NCCc2cccnc2)N[C@H]1c1ccc(Br)cc1,56µM*,-2%[12.7 µM],0%,3%,-8%,28µM*
Cc1ccc(NC(=O)CSc2nnc(-c3cccnc3)o2)c(C)c1,3%,45µM*,1%,33%,x,-14%
COc1ccccc1-c1cn(-c2ccccc2)c(=S)[nH]1,-28%,12%,x,30%,u,-34%
CCOC(=O)c1c(-c2ccco2)csc1NC(=O)COC(=O)c1cnc(C)cn1,50µM*,6%[0.501 µM],x,u,x,u
CC[C@@H](C)[C@H](CNC)NC[C@@H](Cc1cccc2ccccc12)NCCc1cccc(C(F)(F)F)c1,u,45µM*,x,10%,79µM*,u
COC(=O)CN1C(=O)[C@H]2[C@@H](c3ccc(C)o3)N3C(=O)CN(Cc4ccc(-c5ccccc5)cc4)C(=O)[C@@]3(C)[C@H]2C1=O,-18%,40µM*,x,34%,13µM*,-20%
N#Cc1sc2nc(-c3ccccc3)cc(-c3ccco3)c2c1N,u,8.9µM*,-8%,-19%,79µM*,56µM*
COC(=O)[C@@]1(Cc2ccc(F)cc2)[C@H]2c3cc(C(=O)N4CCCC4)n(Cc4ccc(C(F)(F)F)nc4)c3C[C@H]2CN1C(=O)c1ccccc1,u,50µM*,5%,5%,-2%,u
CCc1ccc(N2C(=O)CC(N(CC3CCCO3)C(=O)/C=C/C(=O)O)C2=O)cc1 (centres undefined),-4%,89µM*,-1%,20%,-4%,-34%
Cc1sc2nc3ccc(N4CCCCC4)nn3c(=O)c2c1C,8%,32µM*,-2%,9%,-16%,3%
Cc1ccc(S(=O)(=O)C(CNC(=O)COc2ccccc2)c2cccs2)cc1 (centres undefined),u,11µM*,u,20µM*,x,25µM*
COC(=O)c1ccc(NS(=O)(=O)c2ccc3[nH]c4c(c3c2)CCCCC4)cc1,-15%[57.1 µM],u,7%,-10%,x,u
O=C(CCc1nc2ccccc2c(=O)[nH]1)Nc1cc(Cl)ccc1N1CCCC1,6%,14µM*,0%,35%,x,-7%
Cc1ccc(NC(=O)C(=O)NCCCN2CCCC2=O)cc1,-9%,1%,x,20%,x,-7%
O=C(CO/N=C/c1cccc([N+](=O)[O-])c1)Nc1ccc2ccccc2c1,u,0.89µM*,7%,6%,u,-26%
NC(=O)c1sc2nccc(Nc3ccccc3)c2c1N,-7%,u,2%,-14%,40µM*,u
COC(=O)c1ccc(/C=C/C(=O)OCC(=O)c2ccc[nH]2)cc1,x,x,-2%,19%,x,-3%
CC(C)NCC(=O)Nc1c2c(nc3ccccc13)CCC2,50µM*,18µM*,0%,-1%,u,22µM*
COc1cccc(Cn2c(=O)c(-c3cccs3)nc3cnc(Nc4cccc(OC)c4)nc32)c1,x,5%[12.7 µM],x,x,14%,x
O=C(/C=C/NNC(=O)c1ccccc1)c1ccc(Br)cc1,u,-41%,10%,22%,5%,-26%
COc1cccc(CNC(=O)c2ccc(NC(=O)C3CCCO3)cc2)c1 (centres undefined),-4%,7%[59 µM],-1%,33%,-2%,-4%
SMILES,BAZ2B block,G9a inh,TDP1 block,HP1b chromo inh,Sfp inh,JMJD2A Tudor inh
CCc1ccc(OCC(O)CN2CCN(c3ccccn3)CC2)cc1 (centres undefined),-8%,x,x,6%,-3%,-28%
Cc1cc(C)cc(NC(=O)N2CCN(C/C=C/c3ccccc3)CC2)c1,u,-34%,0%,6%,-2%,-33%
O=C(O)c1ccc2c(=O)n(-c3ccccc3F)c(=S)[nH]c2c1,u,u,1%,20%,2%,u
Cn1c(N)c(C(=O)CSc2n[nH]c(-c3ccccc3)n2)c(=O)n(C)c1=O,8%,5%[12.7 µM],-1%,25%,x,-24%
COc1ccc(NC(=S)N2CCN(C(=O)c3ccccc3)CC2)cc1,u,-7%,6%,18%,0%,2%
Cn1c(CNc2ccccc2)nc2ccccc21,-10%,-26%,8%,38%,7%,-17%
O=C(Cn1ncc2c3ccccc3n(Cc3ccc(F)cc3)c2c1=O)NCCCN1CCCCC1,-14%,-8%[59 µM],3%,14%,x,-16%
Cc1cccc(C)c1NC(=O)CSc1ncnc2nc[nH]c12,2%,-41%,-2%,40%,7%,-21%
CN(C)CCCN(C(=O)CCOc1ccccc1)c1nc2ccc(F)cc2s1,x,28µM*,-1%,17%,-21%,-24%
O=C(O)CSc1nc2sc3c(c2c(=O)n1Cc1ccccc1)CCCCC3,-12%,4%,x,9%,-4%,-16%
CCOC(=O)CNC(=O)c1c2c(nc3ccccc13)CCCC2,-1%,x,2%,22%,11%,-6%
CC(C(=O)NN)n1nnc(N2CCOCC2)n1 (centres undefined),0%,x,6%,53%,5%,-2%
CN(C)CCNc1ncnc2c1sc1nc(-c3ccccc3)c3c(c12)CCCC3,u,u,x,-21%,35µM*,u
CCn1c(NCc2ccc(N(C)C)cc2)nc2ccccc21,u,20µM*,9%,-11%,-2%,u
Cc1cccc(Nc2nc(N)nc(CN3CCN(c4ccccc4)CC3)n2)c1,-112%,u,8%,u,-5%,56µM*
CCN(CC)CCNC(=O)C(=O)Nc1ccc(C(=O)OC)cc1,2%,14%[59 µM],x,28%,16%,10%
O=C(c1ccccc1)N1CCN(CCc2ccccn2)CC1,3%,21%,-7%,47%,8%,-13%
Cc1ccc(C(=O)NC2CC3CCCC(C2)N3C(=S)NCc2ccco2)cc1 (centres undefined),-27%,u,3%,-20%,45µM*,-24%
Cc1cccc(OCCCN2CCCCCC2)c1,79µM*,6.3µM*,-10%,u,-16%,7.9µM*
